This passage reports Potency results from PubChem BioAssay (NCATS).

Test [1] is described as follows: Quantitative High-Throughput drug screen in 47 multiple myeloma cell lines against the NCATS MIPE library collection: U266_ATCC cell viability assay (AID 1919864). Note: nearly all actives have a fitted effect of over 35% in size. The method in brief: (§1)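 Readout: median RLU from CellTiter-Glo after 5 min at room temperature. Preceding step was 48 h drug treatment of 500 cells/well at 37 °C, 5% CO2, with DMSO-only and media-only control wells.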

Test [2] can be described thus: Quantitative High-Throughput drug screen in 47 multiple myeloma cell lines against the NCATS MIPE library collection: XG1_PLB cell viability assay (AID 1919866). Note: nearly all actives have a fitted effect of over 35% in size. The method in brief: as §1
Test [3] in a line: Quantitative High-Throughput drug screen in 47 multiple myeloma cell lines against the NCATS MIPE library collection: VP6_DJ cell viability assay (AID 1919867). Note: nearly all actives have a fitted effect of over 40% in size. The essentials: as §1
Test [4] can be described thus: Quantitative High-Throughput drug screen in 47 multiple myeloma cell lines against the NCATS MIPE library collection: PE2_PLB cell viability assay (AID 1919869). Note: nearly all actives have a fitted effect of over 35% in size. The essentials: as §1
Test [5] in a line: Quantitative High-Throughput drug screen in 47 multiple myeloma cell lines against the NCATS MIPE library collection: PCM6_Riken cell viability assay (AID 1919870). Note: nearly all actives have a fitted effect of over 30% in size. The method in brief: as §1
The nature of test [6]: Quantitative High-Throughput drug screen in 47 multiple myeloma cell lines against the NCATS MIPE library collection: RPMI8226_ATCC cell viability assay (AID 1919871). Note: nearly all actives have a fitted effect of over 30% in size. The essentials:
as §1

A short description of test [7]: Quantitative High-Throughput drug screen in 47 multiple myeloma cell lines against the NCATS MIPE library collection: OPM2_DSMZ cell viability assay (AID 1919872). Note: nearly all actives have a fitted effect of over 30% in size. The essentials: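 Myeloma cell lines, 500 cells per well, exposed to MIPE 4.0 library compounds for 48 h at 37C, 5% CO2. Viability from ATP by CellTiter-Glo luminescence; normalised to DMSO (100%) and media-only (0%) wells.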

A short description of test [8]: Quantitative High-Throughput drug screen in 47 multiple myeloma cell lines against the NCATS MIPE library collection: KMS11_JCRBsus cell viability assay (AID 1919873). Note: nearly all actives have a fitted effect of over 50% in size. The essentials: as §1
Test [9] can be described thus: Quantitative High-Throughput drug screen in 47 multiple myeloma cell lines against the NCATS MIPE library collection: XG6_PLB cell viability assay (AID 1919865). Note: nearly all actives have a fitted effect of over 40% in size. The essentials: as §1
A short description of test [10]: Quantitative High-Throughput drug screen in 47 multiple myeloma cell lines against the NCATS MIPE library collection: UTMC2_PLB cell viability assay (AID 1919868). Note: nearly all actives have a fitted effect of over 55% in size. As to conditions: CellTiter-Glo ATP luminescence, 48 h; viability (% of DMSO control): at 45.8 µM (top of the series). The method in brief: as §1
On the technique in general: Cellular ATP, detected with luciferase, serves as a proxy for viable cell number.

SMILES strings stand for the structures. Inconclusive results are not listed. Active and inactive are the calls of the source. Calls come from the whole dose curve; as a rule, active = well fitted cell-killing curve with a large enough effect; inconclusive = small, poorly fitted or top-dose-only effect, or effect the other way; inactive = no such curve, though single readings can be large or run the other way. Starred links: 1 amine or outer side, 2 acyl side, 3 side chain; linkers in the order of their positions; H or OH if unused. Positions of bridges follow the written chain, without caps; N, C: chain ends. Non-standard residues stand in square brackets, D forms with d. Residues, ends and D or L forms follow the SMILES beside them. Chains are numbered I, II in the order given. Actinocin(9to1) = Cc1c2oc3c(C)ccc(C(=O)[*:1])c3nc-2c(C(=O)[*:2])c(N)c1=O; NMeV = CN[CH](C(=O)O)C(C)C; Sar = CNCC(=O)O
Potency is the fitted concentration of half-maximal effect.

For the compound `O=C(O)CCCCCC(=O)NN=C1CCCC1`, the Potency result in test [1], in test [2], in test [3], in test [4], in test [5] and in [6] was “inactive” each time. The Potency entry in test [7] and in test [8] was “inactive” throughout.
With `COC1=C2C[C@@H](C)C[C@H](OC)[C@@H](O)[C@@H](C)C=C(C)[C@H](OC(N)=O)[C@@H](OC)C=CC=C(C)C(=O)NC(=CC1=O)C2=O`, the Potency was 132 nM (active) in test [1]; 332 nM (active) in test [9]; 132 nM (active) in [3]; 296 nM (active) in [4]; 148 nM (active) in [5]; 105 nM (active) in test [6]. The Potency in [7] is 332 nM (active); in test [8], 83.3 nM (active).
For the compound `CC(C)C[C@H](NC(=O)[C@@H](NC(=O)c1cccc(-c2ccccc2)n1)[C@@H](C)O)B(O)O`, the Potency in [1] was 14.8 nM (active); in test [2], 18.7 nM (active); in [3], 9.3 nM (active); in test [10] it was 166 nM (active); in test [4], 11.8 nM (active); in [5] it was 23.5 nM (active). Also, the figures for the Potency in [6], in test [7] and in test [8] were 52.6 nM (active), 41.8 nM (active) and 13.2 nM (active), respectively.
Consider `C=Cc1c(C)c2cc3nc(cc4[nH]c(cc5nc(cc1[nH]2)C(C)=C5CCC(=O)O)c(CCC(=O)OC)c4C)[C@@]1(C)C3=CC=C(C(=O)OC)[C@H]1C(=O)OC`, for which the Potency in [1] is 296 nM (active); in test [2], 93.5 nM (active); in test [3] it was 118 nM (active); in test [4] it was 209 nM (active); in test [5], 83.3 nM (active); in test [6], 935 nM (active). Also, the Potency is 1050 nM (active) in [7] and 9350 nM (active) in test [8].
For `C[C@H](CCC(=O)O)[C@H]1CCC2C3C[C@H](O)[C@@H]4C[C@H](O)CC[C@]4(C)C3CC[C@@]21C` (stereo partly specified), the Potency entry in [1], in test [10], in test [4], in test [5], in test [6] and in test [7] was “inactive” in each case. The Potency in [2] is 18700 nM (active).
For `COc1cc([C@@H]2c3cc4c(cc3[C@@H](O[C@@H]3O[C@@H]5CO[C@@H](c6cccs6)O[C@@H]5[C@H](O)[C@@H]3O)[C@H]3COC(=O)[C@H]23)OCO4)cc(OC)c1O`, the Potency in test [1] is 14800 nM (active); in test [3], 469 nM (active); in [10], 52.6 nM (active); in test [4], 166 nM (active); in test [5] it was 662 nM (active); in test [7] it was 4180 nM (active). For the same compound, the Potency in [8] was 1320 nM (active).
With `Cc1c2oc3c(C)ccc(C(=O)NC4C(=O)NC(C(C)C)C(=O)N5CCCC5C(=O)N(C)CC(=O)N(C)C(C(C)C)C(=O)OC4C)c3nc-2c(C(=O)NC2C(=O)NC(C(C)C)C(=O)N3CCCC3C(=O)N(C)CC(=O)N(C)C(C(C)C)C(=O)OC2C)c(N)c1=O` (stereo unspecified) (I: TVP[Sar][NMeV] / II: TVP[Sar][NMeV]; ester I:1-I:C, II:1-II:C; linker I:N-II:N via Actinocin(9to1); configuration not given here), the Potency entry in test [1], in test [3], in [10], in test [4], in test [5] and in [6] was “inactive” throughout. Also, the Potency entry in test [7] and in test [8] was “inactive” in each case.
Take `CC[C@]12C=CCN3CC[C@@]4(c5cc([C@@]6(C(=O)OC)C[C@H]7C[C@@H](C(C)(F)F)CN(Cc8c6[nH]c6ccccc86)C7)c(OC)cc5N(C)[C@H]4[C@@](O)(C(=O)OC)[C@H]1OC(C)=O)[C@@H]32`: the Potency in [1] is 1660 nM (active); in test [10] it was 1 nM (active); in [5], 10.5 nM (active); in test [6], 166 nM (active); in test [7], 11.8 nM (active); in test [8], 2.6 nM (active).
For the compound `CC(C)c1cc(C(C)C)c(CC(=O)NS(=O)(=O)Oc2c(C(C)C)cccc2C(C)C)c(C(C)C)c1`, in [1], the Potency result was “inactive”. The Potency was 10500 nM (active) in test [10], 5900 nM (active) in [4], 23500 nM (active) in [7] and 2350 nM (active) in test [8].
With `CCCCCCCCCCCCc1ccc(S(=O)(=O)Nc2nncs2)cc1`, the Potency result in test [1], in test [3], in test [5], in [7] and in test [8] was “inactive” throughout. In test [4], the Potency was 8330 nM (active).
As for `Cc1ccc(-n2[nH]c(C)c(N=Nc3cccc(-c4cccc(C(=O)O)c4)c3O)c2=O)cc1C`, the Potency in [1] is 20900 nM (active); in [2] it was 23500 nM (active); in test [4], 26400 nM (active); in [8] it was 23500 nM (active).
With `COc1cc(OC)cc(-c2ccc3ncc4ccc(=O)n(-c5ccc(N6CCNCC6)c(C(F)(F)F)c5)c4c3c2)c1`, the Potency in test [9] is 833 nM (active); in test [2], 526 nM (active); in [3] it was 2640 nM (active); in test [10], 2960 nM (active); in test [4], 3320 nM (active); in [5] it was 3720 nM (active). Also, the Potency in [6] was 11800 nM (active); in [7] it was 8330 nM (active); in test [8], 2640 nM (active).
As for `COc1cccc2c1C(=O)c1c(O)c3c(c(O)c1C2=O)C[C@@](O)(C(=O)CO)C[C@@H]3O[C@H]1C[C@H](N)[C@@H](O)[C@H](C)O1`, the Potency in [9] is 148 nM (active); in test [2], 526 nM (active); in test [3], 935 nM (active); in test [10], 118 nM (active); in test [4], 148 nM (active); in test [5], 209 nM (active). For the same compound, the Potency in test [6] and in test [8] was 935 nM (active) each time.
As to `CN[C@H]1[C@@H](O)[C@@H]2O[C@@H]3O[C@H](C)CC(=O)[C@]3(O)O[C@@H]2[C@@H](NC)[C@H]1O`, the Potency in test [9] was 296 nM (active); in test [2], 93.5 nM (active); in test [3], 1870 nM (active); in [10] it was 6620 nM (active); in test [4] it was 3320 nM (active); in [5] it was 1480 nM (active).
On to `CC[C@H]1OC(=O)[C@H](C)[C@@H](O[C@H]2C[C@@](C)(OC)[C@@H](O)[C@H](C)O2)[C@H](C)[C@@H](O[C@@H]2O[C@H](C)C[C@H](N(C)C)[C@@H]2O)[C@](C)(OC)C[C@@H](C)C(=O)[C@H](C)[C@@H](O)[C@]1(C)O`, for which the Potency entry in test [9], in test [2], in [3], in [10], in test [4] and in [5] was “inactive” each time.
For the compound `Cc1ccccc1C(=O)Nc1ccc(C(=O)N2CCCC(O)c3cc(Cl)ccc32)c(C)c1` (stereo unspecified), the Potency entry in [1], in test [6], in test [7] and in [8] was “inactive” each time. Moreover, in [2], the Potency was 14800 nM (active).
Turning to `C#Cc1cccc(Nc2ncnc3cc(OCCOC)c(OCCO)cc23)c1`, the Potency in test [1] was 16600 nM (active); in test [4], 1050 nM (active); in [8], 8330 nM (active).
On to `CCCCCCCN(CC)CCCC(O)c1ccc(NS(C)(=O)=O)cc1` (stereo unspecified), for which the Potency entry in test [1] and in [6] was “inactive” in each case. Further, the Potency in [2] was 18700 nM (active).
